# Records with an inconclusive call do not appear. Where a call stands in place of a potency, no number is given. Activity calls are given as the source filed them. Unless noted, the call rests on the fitted dose curve; in most records, active means well fitted curve in the direction sought with a large enough effect; inconclusive means small, poorly fitted or top-dose-only effect, or another doubt; inactive means no such curve, though single readings can be large; an effect the other way counts as inactive or inconclusive.
# How the values were obtained:
# [1] = Validation of Assay for Modulators of Lamin A Splicing (AID 1459; active means well fitted curve in the direction sought with a large enough effect in the signal ratio; the % refers to the signal ratio;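 further: cells exposed to compound for two days before reading; ratio rise marks activators and ratio drop marks inhibitors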)
# Procedure, shortened: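 Splicing correction read as GFP (500-530 nm) over DsRed2 (575-640 nm) object intensity after 48 h compound exposure of reporter HeLa S3 clones (600 cells/well, 2% FBS medium); ancitabine and cycloheximide titrations, 0.5% DMSO as vehicle.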
# [2] = biological target: DNA repair nuclease/redox regulator APEX1 (Homo sapiens) (UniProt P27695); test: qHTS Validation Assay for Inhibitors of the Human Apurinic/apyrimidinic Endonuclease 1 (APE1) (AID 1705; further: potency means the concentration at half of the fitted maximal effect)
# Procedure, shortened: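 Activity read as rising fluorescence (598 nm emission, 525 nm excitation) from incision of a TAMRA/BHQ-2 duplex carrying a THF abasic site (50 nM). Compound and enzyme sat 15 min at RT before substrate start; signal change between first and third 60-s reads.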
# [3] = Counterscreen for APE1 Inhibitors: Fluorescent Dye Displacement Validation Assay (AID 1707)
# Procedure, shortened: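 Counterscreen flags promiscuous DNA binders: compounds displacing ThO from duplex DNA (abasic THF site, 50 nM) reduce 540 nm emission (480 nm excitation). ThO 250 nM final; Tris-HCl pH 7.5 with NaCl, MgCl2 and Tween-20.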
# [4] = qHTS for differential inhibitors of proliferation of Plasmodium falciparum line 7G8 (AID 1815);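 further: parasite growth measured after three days of incubation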; further: potency means the concentration at half of the fitted maximal effect
# [5] = qHTS for differential inhibitors of proliferation of Plasmodium falciparum line GB4 (AID 1816); conditions: Potency: Plasmodium falciparum GB4 proliferation inhibition;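 further: parasite growth measured after 72 h incubation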; further: potency means the concentration at half of the fitted maximal effect
# [6] = qHTS for differential inhibitors of proliferation of Plasmodium falciparum line 3D7 (AID 1876); further: potency means the concentration at half of the fitted maximal effect
# [7] = biological target: Endonuclease 4 (Escherichia coli (strain K12)) (UniProt P0A6C1); test: Counterscreen for APE1 Inhibitors: qHTS Validation Assay for Inhibitors of Endonuclease IV (AID 1708)
# Procedure, shortened: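 Enzyme (2 nM) + compound, 15 min RT; add 50 nM TAMRA/BHQ-2 THF-site dsDNA; kinetic read ex525/em598, 3 reads/60 s; activity = read 3 − read 1. Buffer Tris pH 7.5, 50 mM NaCl, 2 mM MgCl2, DTT, Tween-20.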
# [8] = biological target: alpha-glucosidase (Oryza sativa, rice) (UniProt Q653V4); test: Counterscreen for Glucocerebrosidase Inhibitors: qHTS Assay for Rice alpha-Glucosidase at pH 5.0 (AID 997)
# Procedure, shortened: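 Endpoint fluorogenic assay at pH 5.0: compounds (0.7 nM to 77 uM) titrated against 4 nM rice enzyme and 400 uM 4-MU-alpha-glucoside for 20 min at room temperature; NaOH/glycine stop, read ex 365/em 440 nm, Hill-fitted AC50.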
# [9] = Cell Viability - LYMP1-002 - Assay at 40 hr (AID 994); further: nearly all actives have a fitted effect of over 60% in size
# Procedure, shortened: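 Cells are plated at 2500 per well and rested 5 hr at 37 C. Compounds are added and incubated 40 hr at 37 C. CellTiter-Glo reagent is added for 30 min at room temperature before luminescence is read.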
# DNA repair nuclease/redox regulator APEX1 (Homo sapiens), sequence (P27695 whole entry, looked up): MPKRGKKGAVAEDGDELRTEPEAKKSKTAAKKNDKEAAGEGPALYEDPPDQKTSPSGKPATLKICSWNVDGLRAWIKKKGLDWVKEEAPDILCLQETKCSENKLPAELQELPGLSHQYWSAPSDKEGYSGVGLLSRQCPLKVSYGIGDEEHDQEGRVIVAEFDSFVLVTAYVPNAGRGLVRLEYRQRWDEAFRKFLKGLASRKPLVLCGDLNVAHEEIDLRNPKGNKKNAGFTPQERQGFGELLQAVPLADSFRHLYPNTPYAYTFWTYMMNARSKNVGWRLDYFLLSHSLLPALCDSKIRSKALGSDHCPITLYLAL
SMILES,outcome [1],Potency [2],Potency [3],Potency [4],Potency [5],Potency [6],Potency [7],outcome [8],outcome [9]
N[C@H]1CONC1=O,inactive,inactive,inactive,inactive,inactive,inactive,,,
COC(=O)C(N)Cc1ccc(Cl)cc1 (stereo not drawn),inactive,inactive,inactive,inactive,inactive,inactive,,,
Cn1cc(C(F)(F)F)nc1-c1ccc(OCC(O)CNCCOc2ccc(O)c(C(N)=O)c2)cc1 (stereo not drawn),inactive,inactive,inactive,12.6 µM (active),12.6 µM (active),2.82 µM (active),inactive,,
CCCN(CCc1ccccc1)C1CCc2c(O)cccc2C1 (stereo not drawn),inactive,inactive,inactive,1.12 µM (active),0.891 µM (active),3.16 µM (active),,,
COc1cccc(OC)c1OCCNCC1CSc2ccccc2O1 (stereo not drawn),inactive,inactive,inactive,7.94 µM (active),4.47 µM (active),,,,
O=C1C2C=CC=CC2=NC(=S)N1CCN1CCC(=C(c2ccc(F)cc2)c2ccc(F)cc2)CC1 (stereo not drawn),inactive,inactive,inactive,8.91 µM (active),,,,,
CC1=C(C(=O)O)N2C(=O)[C@@H](NC(=O)C(N)C3=CCC=CC3)[C@H]2SC1 (stereo partly drawn),inactive,inactive,inactive,inactive,inactive,inactive,inactive,,
CC1C(=O)N(C)C(=O)c2nc[nH]c21 (stereo not drawn),inactive,inactive,inactive,inactive,inactive,inactive,inactive,,
Cc1nc2c(OCc3ccccc3)cccn2c1CC#N,inactive,inactive,inactive,inactive,inactive,inactive,inactive,inactive,
C#CC(N)CCC(=O)O (stereo not drawn),inactive,inactive,inactive,inactive,inactive,inactive,,,
NCCCCN,inactive,inactive,inactive,inactive,inactive,inactive,inactive,inactive,
NCC(O)(CS(=O)(=O)O)c1ccc(Cl)cc1 (stereo not drawn),inactive,inactive,inactive,inactive,inactive,inactive,inactive,,
Nc1ccc(N2C(=O)c3ccccc3C2=O)c(Cl)c1,inactive,inactive,inactive,inactive,inactive,inactive,inactive,,
Nn1nnc2ccccc21,inactive,inactive,inactive,12.6 µM (active),,,inactive,inactive,
O=C(O)/C=C/c1cnc[nH]1,inactive,inactive,inactive,inactive,inactive,inactive,inactive,,
N[C@@H](Cc1ccc(F)cc1)C(=O)O,inactive,inactive,inactive,12.6 µM (active),14.1 µM (active),11.2 µM (active),inactive,,
CCCCCCCCCC(=O)NC(CN1CCOCC1)[C@H](O)c1ccccc1 (stereo partly drawn),inactive,inactive,inactive,1.26 µM (active),2 µM (active),6.31 µM (active),inactive,,
CC(N)(Cc1ccc(O)cc1)C(=O)O (stereo not drawn),inactive,inactive,inactive,inactive,inactive,inactive,inactive,,
O[Si](CCCN1CCCCC1)(c1ccc(F)cc1)C1CCCCC1 (stereo not drawn),inactive,inactive,inactive,0.0708 µM (active),0.0398 µM (active),0.0794 µM (active),,,
C=CC1(C)CC(=O)C2(O)C(C)(O1)C(OC(C)=O)C(O)C1C(C)(C)CCC(O)C12C (stereo not drawn),inactive,inactive,inactive,,inactive,inactive,inactive,,
CCN(c1nc(N)c(C(=O)N=C(N)N)nc1Cl)C(C)C,inactive,inactive,inactive,11.2 µM (active),7.94 µM (active),10 µM (active),inactive,,
COc1cc2c(CCNC(C)=O)c[nH]c2cc1O,inactive,39.8 µM (active),inactive,inactive,,inactive,inactive,inactive,
O=C(O)C1CN(CCCP(=O)(O)O)CCN1 (stereo not drawn),inactive,inactive,inactive,inactive,inactive,inactive,inactive,,
N[C@H](C(=O)O)[C@H]1C[C@@H]1C(=O)O,inactive,39.8 µM (active),inactive,inactive,inactive,inactive,,,
O=C(O)c1cc(=O)cc(C(=O)O)[nH]1,inactive,inactive,inactive,inactive,inactive,inactive,inactive,inactive,
NC(=O)c1ccccc1,inactive,inactive,inactive,inactive,inactive,inactive,inactive,,inactive

# — PubChem BioAssay (NCATS)
